KCNQ2 block = KCNQ2 (rat) channel inhibition | O88943 | CHO-K1 KCNQ2, FluxOR thallium flux, 20 min; hits give low values | B-score at 10 µM | 1.1% of 310,000 active;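 active means fluorescence ratio B-score at most minus 3 library SDs, with starting brightness B-score within 2 library SDs, cut at about -5.5 in these data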
Target sequence (O88943 whole entry, looked up): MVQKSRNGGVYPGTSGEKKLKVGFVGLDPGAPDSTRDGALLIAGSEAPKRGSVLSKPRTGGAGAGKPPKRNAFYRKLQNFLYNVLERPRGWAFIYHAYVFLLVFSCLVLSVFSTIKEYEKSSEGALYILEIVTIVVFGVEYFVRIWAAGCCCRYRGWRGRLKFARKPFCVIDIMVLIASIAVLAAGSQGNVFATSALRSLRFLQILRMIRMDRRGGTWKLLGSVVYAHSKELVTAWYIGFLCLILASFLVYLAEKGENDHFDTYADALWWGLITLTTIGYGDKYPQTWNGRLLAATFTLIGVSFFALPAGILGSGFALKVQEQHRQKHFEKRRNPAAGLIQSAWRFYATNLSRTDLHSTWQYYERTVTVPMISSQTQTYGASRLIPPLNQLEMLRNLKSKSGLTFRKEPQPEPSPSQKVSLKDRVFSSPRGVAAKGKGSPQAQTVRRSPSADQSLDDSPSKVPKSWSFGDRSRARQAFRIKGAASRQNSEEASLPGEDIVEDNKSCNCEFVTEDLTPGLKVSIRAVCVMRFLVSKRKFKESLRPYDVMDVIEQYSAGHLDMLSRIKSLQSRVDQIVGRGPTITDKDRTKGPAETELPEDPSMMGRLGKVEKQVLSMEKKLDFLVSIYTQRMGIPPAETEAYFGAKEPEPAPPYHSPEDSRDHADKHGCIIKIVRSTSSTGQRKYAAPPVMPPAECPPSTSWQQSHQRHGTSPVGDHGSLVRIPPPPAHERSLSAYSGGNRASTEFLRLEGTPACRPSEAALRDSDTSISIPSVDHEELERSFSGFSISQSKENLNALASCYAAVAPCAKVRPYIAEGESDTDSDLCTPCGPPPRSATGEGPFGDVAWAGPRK
KCNQ2 pot = enhances the rat KCNQ2 potassium channel. O88943. 0.54% of 310,000 active. B-score at 10 µM. CHO-K1 KCNQ2, FluxOR thallium flux fluorescence; hits give high values. AID 2239;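 active means fluorescence ratio B-score at least 3 SD of library B-scores, with initial fluorescence B-score within 3 of them, cut at about 5.3 in these data; same plate scores as AID 2156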;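 further: B-score of peak minus minimum over baseline fluorescence ratio after K+ and Tl+ stimulus; positive B-score means potentiation of KCNQ2 with more thallium influx and brighter signal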
A number is an active result. Shown are actives, neighbours in structure and some others; about 1.6% of the full set was active somewhere.

What do the screens show for `O=C(CCNS(=O)(=O)c1ccccc1)Nc1ccccc1`?
KCNQ2 block: inactive; KCNQ2 pot: inactive

How did Cc1nn(C(C)C(=O)NCCCN2CCCCCC2)c(=O)c2cc3sccc3n12 (stereo not given) do in these assays?
KCNQ2 block: inactive

Results for OCC1(Cc2cccc(Cl)c2)CCCN(Cc2ccc(F)c(F)c2)C1 (stereo not given) ?
KCNQ2 block: inactive

Results for CCOC(=O)CSc1nnc(CNc2cccc(Cl)c2)n1-c1ccccc1 ?
KCNQ2 block: -6.4; KCNQ2 pot: inactive

What do the screens show for `Cc1ccc(C)c(OCC(=O)N2CCc3ccccc3C2)c1`?
KCNQ2 block: inactive

What do the screens show for `CC(C)C(=O)N1CCN(c2ccccc2NC(=O)c2cccc3ccccc23)CC1`?
KCNQ2 block: -7.3; KCNQ2 pot: inactive

What do the screens show for `Cc1cccc(Oc2c(C=O)c3ccccc3n2C)c1`?
KCNQ2 block: -6.5; KCNQ2 pot: inactive

How did Cc1ccc(NC(=O)CNC(=O)c2ccco2)c(Cl)c1 do in these assays?
KCNQ2 block: inactive

How did O=C(c1cc(-c2ccc(Br)cc2)nc2ccccc12)N1CCC1 do in these assays?
KCNQ2 block: -6.44; KCNQ2 pot: inactive

What do the screens show for `CN(C(=O)COC(=O)C1COc2ccccc2O1)c1c(N)n(Cc2ccccc2)c(=O)[nH]c1=O` (stereo not given)?
KCNQ2 block: inactive

How did CCCCNC(=O)c1onc(CSc2cc(C)cc(C)c2)c1C(=O)NCCCC do in these assays?
KCNQ2 block: -5.61; KCNQ2 pot: inactive

Results for Cc1sc2nc3c(C(=O)N4CCCC4)cc(C(=O)c4ccccc4O)cn3c(=O)c2c1C ?
KCNQ2 block: -7.1; KCNQ2 pot: inactive

What do the screens show for `Cc1nc(SCC(=O)NC(C)(C)C)c2c(-c3cccs3)csc2n1`?
KCNQ2 block: -6.23; KCNQ2 pot: inactive

What do the screens show for `O=C(NCCc1c[nH]c2ccccc12)c1cc2sccc2n1Cc1ccccc1`?
KCNQ2 block: -6.5; KCNQ2 pot: inactive

How did O=C(c1ccc(F)cc1)N(NC(=O)C(O)(c1ccccc1)c1ccccc1)c1ccccc1 do in these assays?
KCNQ2 block: inactive

What do the screens show for `Cc1cc(N/N=C/c2ccccc2Cl)nc(NCc2ccccc2)n1`?
KCNQ2 block: -6.4; KCNQ2 pot: inactive

How did CCOc1ccccc1N1CCN(C(=O)c2ccc(OCC(=O)N3CCOCC3)c(OC)c2)CC1 do in these assays?
KCNQ2 block: inactive

How did COc1ccc(C(=O)c2ccc(Cl)cc2)cc1 do in these assays?
KCNQ2 block: inactive; KCNQ2 pot: inactive

How did Cc1ccc(CN2CCN(/N=C/c3cccn3C)CC2)c(C)c1 do in these assays?
KCNQ2 block: inactive

Results for O=C(OCC(=O)c1c[nH]c2ccccc12)c1cccc(S(=O)(=O)N2CCCCCC2)c1 ?
KCNQ2 block: inactive; KCNQ2 pot: 8.8

Results for Cc1ccc(C)c(NS(=O)(=O)c2c(C)nc3sccn3c2=O)c1 ?
KCNQ2 block: inactive; KCNQ2 pot: inactive

Results for Cc1ccc(OCC(=O)N/N=C2\CCOc3c(C)cccc32)cc1 ?
KCNQ2 block: -6.8; KCNQ2 pot: inactive

Results for COc1cc(NC(=S)NCCc2c[nH]c3ccccc23)c(OC)cc1Cl ?
KCNQ2 block: inactive

Results for COc1ccccc1N1CCN(C(=O)CSc2ncnc3scc(-c4ccccc4)c23)CC1 ?
KCNQ2 block: inactive

What do the screens show for `COc1cc(/C=N/NC(=O)c2c(-c3ccccc3)noc2C)ccc1O`?
KCNQ2 block: inactive

How did CC#C[C@]1(O)CC[C@H]2[C@@H]3CCC4=CC(=O)CCC4=C3[C@@H](c3ccc(N(C)C)cc3)C[C@@]21C do in these assays?
KCNQ2 block: -5.9; KCNQ2 pot: inactive

What do the screens show for `COc1ccc(C(OCC(O)CN(C)C2CCCCC2)c2ccc(OC)cc2)cc1` (stereo not given)?
KCNQ2 block: inactive

How did Clc1ccc(-c2nc(NCCCN3CCOCC3)c3ccccc3n2)cc1 do in these assays?
KCNQ2 block: -7.9; KCNQ2 pot: inactive

How did Cc1cc(Cl)ccc1OCC(=O)Nc1ccccc1N1CCOCC1 do in these assays?
KCNQ2 block: inactive

What do the screens show for `O=C(C1=C[C@H](C2CCCCC2)C[C@H](OCc2ccc(CO)cc2)O1)N1CCOCC1`?
KCNQ2 block: inactive

Results for CC(C)c1ccc(/C=C/C(=O)N2CCCCCC2)cc1 ?
KCNQ2 block: inactive

What do the screens show for `Cc1cccc2c(C(=O)Nc3ccc(Br)cc3)cc(-c3ccccn3)nc12`?
KCNQ2 block: inactive; KCNQ2 pot: inactive

How did COc1ccccc1NC(=O)C1CCN(S(C)(=O)=O)CC1 do in these assays?
KCNQ2 block: inactive; KCNQ2 pot: inactive

Results for O=C(COc1cccc(Cl)c1)Nc1ccccc1N1CCCCC1 ?
KCNQ2 block: inactive

Results for COc1ccc(Cl)cc1/C=N/NC(=O)c1c(-c2ccccc2)noc1C ?
KCNQ2 block: -6.2; KCNQ2 pot: inactive

Results for O=C(/C=C/c1ccc2c(c1)OCO2)NCCSCc1cccc(Cl)c1 ?
KCNQ2 block: inactive

What do the screens show for `O=C(NNC(=S)NC1CCCCC1)c1cccs1`?
KCNQ2 block: inactive; KCNQ2 pot: inactive

How did COc1cc(C(=O)NCc2ccc(S(N)(=O)=O)cc2)ccc1OCC(=O)Nc1cccc(C(F)(F)F)c1 do in these assays?
KCNQ2 block: inactive; KCNQ2 pot: inactive

What do the screens show for `CCc1nnc(NS(=O)(=O)c2ccc(NC(=O)c3cccc(OC)c3)cc2)s1`?
KCNQ2 block: inactive; KCNQ2 pot: inactive

How did Clc1ccc(OCc2cn3ccccc3n2)c2ncccc12 do in these assays?
KCNQ2 block: -6.6; KCNQ2 pot: inactive

What do the screens show for `CCN(CC)S(=O)(=O)c1ccc(N2CCOCC2)c(NC(=O)c2ccccc2)c1`?
KCNQ2 block: inactive

Results for Cc1cc(C(=O)Nc2ccc(F)c(Cl)c2)on1 ?
KCNQ2 block: inactive

Results for CC(C)CN(Cc1cc(=O)oc2cc(-c3ccccc3)c(O)cc12)CC(C)C ?
KCNQ2 block: -7.5; KCNQ2 pot: inactive

What do the screens show for `CCn1c2ccccc2c2cc(NC(=O)COC(=O)c3cc(Cl)c(N)cc3OC)ccc21`?
KCNQ2 block: inactive

Results for Clc1nnc(NN=C2CCCC2)c2ccccc12 ?
KCNQ2 block: inactive; KCNQ2 pot: 9.5

Results for COc1ccc(S(=O)(=O)NC2CC(C)(C)NC(C)(C)C2)cc1C(C)C ?
KCNQ2 block: inactive

What do the screens show for `COc1cc(COCC(O)CN2CCN(CCN3C(=O)c4cccc5cccc(c45)C3=O)CC2)cc(OC)c1OC` (stereo not given)?
KCNQ2 block: inactive; KCNQ2 pot: inactive

How did COc1ccc(CCN2CCCC(CN(C)Cc3cc(OC)c(OC)c(OC)c3)C2)cc1 (stereo not given) do in these assays?
KCNQ2 block: inactive; KCNQ2 pot: inactive

Results for CCOc1ccc(NC(=O)CCn2c(=O)[nH]c3ccsc3c2=O)cc1 ?
KCNQ2 block: inactive; KCNQ2 pot: inactive

How did C=CCN(c1cccc(C(F)(F)F)c1)S(=O)(=O)c1cccc(C(=O)OCC(=O)NCCC)c1 do in these assays?
KCNQ2 block: inactive; KCNQ2 pot: 6.6

Results for CN(Cc1ccccc1)C(=S)NC(=O)c1cccs1 ?
KCNQ2 block: inactive; KCNQ2 pot: inactive

What do the screens show for `OC(CNCCc1ccc(C(F)(F)F)cc1)COc1cccc2ccccc12` (stereo not given)?
KCNQ2 block: -7.1; KCNQ2 pot: inactive

How did O=C(CSc1nnc(COc2ccc(Cl)cc2)o1)N1CCCC1 do in these assays?
KCNQ2 block: inactive; KCNQ2 pot: inactive

Assay outcomes: PubChem BioAssay, Johns Hopkins Ion Channel Center
